Measurements as given in publication PMC5540273 (PLoS ONE, 2017).

Test system: CDK3
Conditions: concentration: 1 μM, replicates: in singlicate; n = 1
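Further: KINOMEscan kinase panel screen.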

| Compound | %Inh |
| --- | --- |
| Nc1nc(-c2nccs2)c(-c2ccnc3ccccc23)s1 [GW693542] | 7% |
| CC1=C(C(=O)Nc2cc3cn[nH]c3cc2F)C(c2ccc(C(F)(F)F)cc2)CC(=O)N1 (stereo not shown) [GSK429286] | 18% |
| Cc1cccc(-c2nc(Nc3ccc4[nH]ncc4c3)c3ccccc3n2)n1 [GW857175] | 0% |
| Cc1cc(NCC(c2ccccc2)c2ccccc2)nc(NCc2ccc(C(F)(F)F)cc2)n1 [GW497681] | 0% |
| COC(=O)c1c(-c2ccccc2)c2cc(OC)ccc2c(=O)n1Cc1ccccc1 | 10% |
| Cn1ccc2ncnc(Oc3ccc(Nc4nc5ccccc5[nH]4)cc3)c21 | 0% |
| COc1cc(Nc2nccc(N3CCC(NC(=O)Nc4cc(C)ccc4C)C3)n2)cc(OC)c1OC (stereo not shown) [GSK1379762] | 15% |
| O=C(Nc1ccccc1)Nc1cccc(Oc2ccc3nccn3n2)c1 | 10% |
| Cl.O=C(Nc1cccc(-c2nn3ncccc3c2-c2ccnc(Nc3cccnc3)n2)c1)c1c(F)cccc1F [GSK312879] | 19% |
| CCn1c(-c2ccccn2)nc2cnccc21 [SB-736398] | 0% |
| CC(C)(C)c1ccc(C(=O)Nc2cn3cc(Cl)ccc3n2)cc1 | 0% |
| Cl.NC(=O)c1cccc(Nc2nccc(Nc3ccc(Oc4cccc(Cl)c4)c(Cl)c3)n2)c1 [GW659008] | 24% |
| Cc1ccccc1-n1cnc2c(N)ncnc21 [SKF-97510] | 0% |
| COc1ccc2nc(-c3cccc(C)n3)nc(Nc3ccncc3)c2c1 [GSK204919] | 0% |
| Cc1nnc(-c2ccc3occ(-c4ccc(S(C)=O)cc4)c3c2)[nH]1 (stereo not shown) | 7% |
| Cc1cccc(-c2cc(Nc3ccncc3)c3ccccc3n2)n1 [GSK223675] | 0% |
| Cc1csc(-c2nc(Nc3ccncc3)c3ccccc3n2)n1 [GW869640] | 9% |

| Compound | %Inh |
| --- | --- |
| Cn1ccc2ncnc(Oc3cccc(C(=O)Nc4ccccc4)c3)c21 | 1% |
| O=C(Nc1n[nH]c2cc(-c3cccc(F)c3F)ccc12)C1CC1 [SB-733894] | 0% |
| Cc1cc(-c2ccc3c(c2)CC[C@@H](N[C@@H](C)c2ccccc2)C3)cnc1N.Cl [GW412617] | 6% |
| Cc1ccc(NC(=O)Nc2cccc(Cl)c2)cc1-c1ccc(C(=O)Nc2ccncc2)cc1 [GSK1398468] | 6% |
| CN(C)CCN(C)C(=O)c1cc(-c2ccncc2)c(-c2ccc(Cl)c(O)c2)o1.Cl.Cl [SB-710397] | 20% |
| O=C(Nc1n[nH]c2nc(-c3nccs3)c(Br)cc12)C1CC1 [SB-742251] | 50% |
| Cc1cccc(-c2nc(C)cc(Nc3ccncc3)n2)n1 [GSK257997] | 0% |
| Cc1cccc(-c2nc(Nc3cccc(C(N)=O)c3)c3ccccc3n2)n1 [GW876019] | 59% |
| COc1cc2ncnc(Nc3ccc4nc(-c5ccccc5)[nH]c4c3)c2cc1OC.Cl [GW282450] | 22% |
| CN1C(=O)C(Nc2ccc(Cl)c(C(=O)O)c2)=C(c2ccc(Cl)cc2)C1=O [SB-404290] | 6% |
| Cc1cccc(-c2nc(Nc3ccncc3)c3ccccc3n2)n1 [GW855857] | 20% |
| CCn1c(-c2cccnc2O)nc2cnccc21 [SB-736715] | 0% |
| COc1ccccc1-c1ccc2c(NC(=O)C3CC3)n[nH]c2n1 [SB-711239] | 8% |
| CS(=O)(=O)c1ccc(-c2nc3n(c2-c2ccncc2)CCC3)cc1 [SKF-105942] | 28% |
| CC(C)(C)c1ccc(C(=O)Nc2cn3cc(-c4cccnc4)ccc3n2)cc1 | 10% |
| Cc1c(Cn2ccn3c(=O)cc(N4CCOCC4)nc23)cccc1C(F)(F)F [GSK2289044] | 9% |
| O=C(O)COc1ncnc2cc(-c3ccc4[nH]ncc4c3)sc12 | 20% |
